Each structure is given as a SMILES string. In all, about 48,000 compounds went through this assay and about 13,000 (27%) showed an effect of 50% or more. The list shows a part of the results.

In the test the test system is Wolbachia pipientis. In words: Anti-Wolbachia Cell-Based Screen. Particulars: 5 µM. The format is functional. More on the design: scale not given: in the data most compounds retested in dose-response had high values.
Take `CCc1ccccc1C(=O)NS(=O)(=O)CCCC#N`: the “Percent Effect” value was -10.54%.

As for `O=C(NCCCc1ccncc1)C1CCCN(Cc2ccco2)C1` (stereo unspecified), the “Percent Effect” value is on record as 21.32%.

Take `Cn1cccc1C(=O)NCc1cn2c(n1)CN(CC1CCOC1)CC2` (stereo unspecified): the “Percent Effect” value is reported as -25.14%.

Regarding `CC(Oc1ccc(F)c(F)c1)C(=O)N(CC(N)=O)C1CCCC1` (stereo unspecified), the “Percent Effect” value came out at 5.493%.

For `COCC(O)CNC(=O)Nc1c(F)cc(F)cc1-c1ccccc1` (stereo unspecified), the “Percent Effect” value is 147.7%.

On to `Cc1ccc(-n2nnnc2C2(NCc3ccco3)CCCC2)cc1`, for which the “Percent Effect” value was 2.087%.

Turning to `COc1ccc2c(C)c(C(=O)NC3CCCOC3)oc2c1` (stereo unspecified), the “Percent Effect” value is -7.174%.

`Cn1ccnc1CN1CCC2(CC1)CN(Cc1ccccc1)C(=O)CO2.O=C(O)C(F)(F)F`: the “Percent Effect” value is recorded as -7.87%.

With `Cc1cn2nc(N3CCCC3Cn3nc(C)cc3C)sc2n1` (stereo unspecified), the “Percent Effect” value is 8.981%.

Regarding `CCN(C)S(=O)(=O)N1CCCC(CO)(CC=C(C)C)C1` (stereo unspecified), the “Percent Effect” value is given as -20.38%.

Consider `CC(C)(C)C(=O)N1CCC(c2nc(O)cc(-c3ccccn3)n2)CC1`, for which the “Percent Effect” value is -20.96%.

Consider `CC(C)c1nc2c(n1C)CCN(CC(=O)Nc1cccnc1)C2`, for which the “Percent Effect” value worked out at 119.2%.

With `CC(C)c1cc(NC(=O)c2ccc([S+]([O-])C(C)C)cc2)[nH]n1` (stereo unspecified), the “Percent Effect” value came to 112.1%.

For the compound `CCn1c(C)cc(C(=O)N2CCCC(n3nc(C)nc3C)C2)c1C` (stereo unspecified), the “Percent Effect” value is -3.865%.

`CCn1ncc(S(=O)(=O)N[C@@H]2CC[C@@H](n3ccnc3)[C@@H]2O)c1C`: the “Percent Effect” value came out at 136.9%.

In the case of `CCC(C#N)NC(=O)c1ccc(Oc2cccnc2)cc1` (stereo unspecified), the “Percent Effect” value is given as -3.415%.

Take `Cc1nn(C)c(Cl)c1C1CCCN1C(=O)c1cccn1C` (stereo unspecified): the “Percent Effect” value was found to be 113.6%.

On to `Cc1nc(C)n(CC2CCCN2Cc2nc3ccccc3nc2C)n1` (stereo unspecified), for which the “Percent Effect” value was -1.93%.

With `O=C(O)[C@@H]1CN(Cc2c[nH]c(CC3CCCC3)n2)C[C@H]1c1ccccn1`, the “Percent Effect” value amounted to -9.177%.

In the case of `Cc1cc(I)c2c(c1)C(=O)C(CN1CCCC1)(CN1CCCC1)CO2`, the “Percent Effect” value was found to be 118.1%.

For the compound `Cc1noc([C@@H]2C[C@H](NS(=O)(=O)Cc3ccccc3)CN2C)n1`, the “Percent Effect” value is -2.99%.

Take `Cn1c(CN2CCOC(Cn3cncn3)C2)nc2ccccc21` (stereo unspecified): the “Percent Effect” value was -24%.

Regarding `Cc1ccc(C(=O)Nc2ccccc2N2CCCC2)n1C`, the “Percent Effect” value is 84.28%.

Consider `COC(=O)c1c(Cl)c(C)nc2onc(C)c12`, for which the “Percent Effect” value is reported as 101.9%.

With `COc1ccc(C(=O)N2CCC(C3CCN(c4ncccn4)CC3)C2)o1` (stereo unspecified), the “Percent Effect” value is -7.407%.

For the compound `Cc1n[nH]c(CCC(=O)N2CCOC(Cc3ccccc3)C2)c1C` (stereo unspecified), the “Percent Effect” value is 0.4396%.

For the compound `Cc1cccc(CN2C[C@H]3OC(=O)N(CCCN4CCOCC4)[C@H]3C2)n1`, the “Percent Effect” value is on record as -5.32%.

Consider `Cc1ncsc1C(=O)N1CCCC(n2cncn2)C1` (stereo unspecified), for which the “Percent Effect” value was determined as 88.89%.

As for `Cc1cc(C(=O)N2CCCCC2)ccc1NS(C)(=O)=O`, the “Percent Effect” value is -18.21%.

With `Cc1cc2c(=O)n(CCOCCO)cnc2s1`, the “Percent Effect” value was -13.8%.

Consider `O=C(C1CCCO1)N1CCCn2c(nnc2Cn2ccnc2)C1.O=C(O)C(F)(F)F` (stereo unspecified), for which the “Percent Effect” value is -15.24%.

Take `O=C(NCC1CCS(=O)(=O)C1)c1ccc2cccc(Cl)c2n1` (stereo unspecified): the “Percent Effect” value is -11.54%.

With `Cc1cc(C)c(CNC(=O)NCCc2cccnc2)c(=O)[nH]1`, the “Percent Effect” value is -5.274%.

Consider `Cc1cc(=O)n(C)cc1NC(=O)CC1CCC1`, for which the “Percent Effect” value came out at -11.35%.

`Cc1nn(C)c(C)c1C(C(=O)O)N1CCc2ccccc2C1` (stereo unspecified): the “Percent Effect” value is 39.47%.

On to `Cc1ccccc1CN1CCN(C(=O)CCn2ccccc2=O)CC1`, for which the “Percent Effect” value turned out to be -43.85%.

For `O=C(c1nc(=O)[nH][nH]1)N1CCCN(CC2CCCCC2)CC1`, the “Percent Effect” value was 4.28%.

For the compound `CC1C(=O)NCCN1CCOc1ccc(C#N)cc1` (stereo unspecified), the “Percent Effect” value was 92.79%.

For the compound `COc1cccc(OCC(=O)NS(=O)(=O)c2cc(F)ccc2F)c1`, the “Percent Effect” value is -14.39%.

As to `O=C(NCCc1cccnc1)N1CCCC1c1ccsc1` (stereo unspecified), the “Percent Effect” value stood at 4.878%.

In the case of `Cl.c1cnc2c(c1)cc([C@@H]1CCCO1)n2CCN1CCCCC1`, the “Percent Effect” value came out at 85.05%.

For the compound `Cc1ccc(C(=O)NCCNCC2CNc3ccnn3C2)cc1F` (stereo unspecified), the “Percent Effect” value is on record as -3.46%.

Regarding `O=C(Cc1csc(-c2cccc(Cl)c2)n1)NCc1cccc(C(=O)O)c1`, the “Percent Effect” value worked out at 106.6%.

Consider `Cc1noc(C(C)C)c1C(=O)NCC1CCN(c2ccccc2)C1` (stereo unspecified), for which the “Percent Effect” value was -7.701%.

For `O=C(CCNC(=O)c1ccoc1)Nc1cc(F)cc(F)c1`, the “Percent Effect” value was -8.538%.

Consider `COc1ccc2c(c1)C(C(=O)N(C)CCc1scnc1C)CC(=O)N2` (stereo unspecified), for which the “Percent Effect” value is listed as 13.25%.

For `CCc1noc(CN(CC(=O)N2CCCCC2)c2cccc(C)c2)n1`, the “Percent Effect” value is given as 13.21%.

As for `COC(CNC(=O)c1cc(C)on1)c1ccccc1C` (stereo unspecified), the “Percent Effect” value is reported as 2.502%.

In the case of `CC(C)(C)C(O)CN1CCN(Cc2nccn2CC(F)(F)F)CC1` (stereo unspecified), the “Percent Effect” value was -1.053%.

On to `Cc1cnn(CC2CCCCN2C(=O)c2ccc(CN(C)C)cc2)c1` (stereo unspecified), for which the “Percent Effect” value was determined as 17.54%.

Consider `O=C(Cn1c(=O)nc2n1C(=O)N(c1ccccc1)C2)Nc1ccccc1`, for which the “Percent Effect” value was found to be 2.08%.
